Results as given in article PMC9911399, “Two distinct binding modes provide the RNA-binding protein RbFox with extraordinary sequence specificity”.
Substitutions are numbered along the chain they refer to; changes in the protein carry UniProt numbers. Over roughly 16,000 sequences, “ka relative to ugcaugu” has its median near 0.096; the highest 2% begin near 0.35. This is one part of a sample in which the highest values are shown more often than they occur.

T1: RBFOX1 RRM RbFoxmut (Fox-RRM*) (Homo sapiens, UniProt Q9NWB1 109-208, R118D;E147R;N151S;E152T)
T1 sequence: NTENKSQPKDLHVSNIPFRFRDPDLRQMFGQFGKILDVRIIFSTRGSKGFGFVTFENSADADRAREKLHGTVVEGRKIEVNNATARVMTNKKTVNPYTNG

B1: CUUGAUA (DNA:RNA)
RNA: GGGAGACCGGAAUUCAGAUUGUCCCUUGAUAUUAAAUCCCGUCGUAGCCACCA
DNA 1: CAATCTGAATTCCGGTCTCCC
DNA 2: TGGTGGCTACGACGGGATT
B2: AGCGCUC (DNA:RNA)
RNA: B1 RNA with C25A, U26G, U27C, A29C, A31C
DNA 1: CAATCTGAATTCCGGTCTCCC
DNA 2: TGGTGGCTACGACGGGATT
B3: ACCCAAG (DNA:RNA)
RNA: B1 RNA with C25A, U26C, U27C, G28C, U30A, A31G
DNA 1: CAATCTGAATTCCGGTCTCCC
DNA 2: TGGTGGCTACGACGGGATT
B4: GUGAAUU (DNA:RNA)
RNA: B1 RNA with C25G, U27G, G28A, A31U
DNA 1: CAATCTGAATTCCGGTCTCCC
DNA 2: TGGTGGCTACGACGGGATT
B5: GUGUGAA (DNA:RNA)
RNA: B1 RNA with C25G, U27G, G28U, A29G, U30A
DNA 1: CAATCTGAATTCCGGTCTCCC
DNA 2: TGGTGGCTACGACGGGATT
B6: GUGAAUG (DNA:RNA)
RNA: B1 RNA with C25G, U27G, G28A, A31G
DNA 1: CAATCTGAATTCCGGTCTCCC
DNA 2: TGGTGGCTACGACGGGATT
B7: AAAUCUU (DNA:RNA)
RNA: B1 RNA with C25A, U26A, U27A, G28U, A29C, A31U
DNA 1: CAATCTGAATTCCGGTCTCCC
DNA 2: TGGTGGCTACGACGGGATT
B8: UGAGAAU (DNA:RNA)
RNA: B1 RNA with C25U, U26G, U27A, U30A, A31U
DNA 1: CAATCTGAATTCCGGTCTCCC
DNA 2: TGGTGGCTACGACGGGATT
B9: GCUUAUG (DNA:RNA)
RNA: B1 RNA with C25G, U26C, G28U, A31G
DNA 1: CAATCTGAATTCCGGTCTCCC
DNA 2: TGGTGGCTACGACGGGATT
B10: CCUACGU (DNA:RNA)
RNA: B1 RNA with U26C, G28A, A29C, U30G, A31U
DNA 1: CAATCTGAATTCCGGTCTCCC
DNA 2: TGGTGGCTACGACGGGATT
B11: CACCCGC (DNA:RNA)
RNA: B1 RNA with U26A, U27C, G28C, A29C, U30G, A31C
DNA 1: CAATCTGAATTCCGGTCTCCC
DNA 2: TGGTGGCTACGACGGGATT
B12: UACUGGU (DNA:RNA)
RNA: GGGAGACCGGAAUUCAGAUUGUCCUACUGGUUUAAAUCCCGUCGUAGCCACCA
DNA 1: CAATCTGAATTCCGGTCTCCC
DNA 2: TGGTGGCTACGACGGGATT
B13: UGGAGAG (DNA:RNA)
RNA: B12 RNA with A26G, C27G, U28A, G30A, U31G
DNA 1: CAATCTGAATTCCGGTCTCCC
DNA 2: TGGTGGCTACGACGGGATT
B14: UGGAGAC (DNA:RNA)
RNA: B12 RNA with A26G, C27G, U28A, G30A, U31C
DNA 1: CAATCTGAATTCCGGTCTCCC
DNA 2: TGGTGGCTACGACGGGATT
B15: UGGAUCC (DNA:RNA)
RNA: B12 RNA with A26G, C27G, U28A, G29U, G30C, U31C
DNA 1: CAATCTGAATTCCGGTCTCCC
DNA 2: TGGTGGCTACGACGGGATT
B16: UGGAUGG (DNA:RNA)
RNA: B12 RNA with A26G, C27G, U28A, G29U, U31G
DNA 1: CAATCTGAATTCCGGTCTCCC
DNA 2: TGGTGGCTACGACGGGATT
B17: UGGAUCG (DNA:RNA)
RNA: B12 RNA with A26G, C27G, U28A, G29U, G30C, U31G
DNA 1: CAATCTGAATTCCGGTCTCCC
DNA 2: TGGTGGCTACGACGGGATT
B18: UGGAUGC (DNA:RNA)
RNA: B12 RNA with A26G, C27G, U28A, G29U, U31C
DNA 1: CAATCTGAATTCCGGTCTCCC
DNA 2: TGGTGGCTACGACGGGATT
B19: UGGAGUG (DNA:RNA)
RNA: B12 RNA with A26G, C27G, U28A, G30U, U31G
DNA 1: CAATCTGAATTCCGGTCTCCC
DNA 2: TGGTGGCTACGACGGGATT
B20: CGGAGUG (DNA:RNA)
RNA: B1 RNA with U26G, U27G, G28A, A29G, A31G
DNA 1: CAATCTGAATTCCGGTCTCCC
DNA 2: TGGTGGCTACGACGGGATT
B21: CGGACUG (DNA:RNA)
RNA: B1 RNA with U26G, U27G, G28A, A29C, A31G
DNA 1: CAATCTGAATTCCGGTCTCCC
DNA 2: TGGTGGCTACGACGGGATT
B22: GGAUCCG (DNA:RNA)
RNA: B12 RNA with U25G, A26G, C27A, G29C, G30C, U31G
DNA 1: CAATCTGAATTCCGGTCTCCC
DNA 2: TGGTGGCTACGACGGGATT
B23: CGGAUGC (DNA:RNA)
RNA: B1 RNA with U26G, U27G, G28A, A29U, U30G, A31C
DNA 1: CAATCTGAATTCCGGTCTCCC
DNA 2: TGGTGGCTACGACGGGATT
B24: UGGACUG (DNA:RNA)
RNA: B1 RNA with C25U, U26G, U27G, G28A, A29C, A31G
DNA 1: CAATCTGAATTCCGGTCTCCC
DNA 2: TGGTGGCTACGACGGGATT
B25: UAAGGAG (DNA:RNA)
RNA: B12 RNA with C27A, U28G, G30A, U31G
DNA 1: CAATCTGAATTCCGGTCTCCC
DNA 2: TGGTGGCTACGACGGGATT
B26: AGUAGGG (DNA:RNA)
RNA: B12 RNA with U25A, A26G, C27U, U28A, U31G
DNA 1: CAATCTGAATTCCGGTCTCCC
DNA 2: TGGTGGCTACGACGGGATT
B27: CAAGUGG (DNA:RNA)
RNA: B1 RNA with U26A, U27A, A29U, U30G, A31G
DNA 1: CAATCTGAATTCCGGTCTCCC
DNA 2: TGGTGGCTACGACGGGATT
B28: AUUCAGA (DNA:RNA)
RNA: B1 RNA with C25A, G28C, U30G
DNA 1: CAATCTGAATTCCGGTCTCCC
DNA 2: TGGTGGCTACGACGGGATT
B29: AGUCACU (DNA:RNA)
RNA: B1 RNA with C25A, U26G, G28C, U30C, A31U
DNA 1: CAATCTGAATTCCGGTCTCCC
DNA 2: TGGTGGCTACGACGGGATT
B30: UACUUUU (DNA:RNA)
RNA: B12 RNA with G29U, G30U
DNA 1: CAATCTGAATTCCGGTCTCCC
DNA 2: TGGTGGCTACGACGGGATT
B31: UCCUCCU (DNA:RNA)
RNA: B12 RNA with A26C, G29C, G30C
DNA 1: CAATCTGAATTCCGGTCTCCC
DNA 2: TGGTGGCTACGACGGGATT

Biological target: T1, RBFOX1 RRM RbFoxmut (Fox-RRM*)
Assay: EMSA; HiTS-Eq, 1 nM pool, 10 min; buffer printed only for the single-RNA assays: 10 mM Tris pH 7.5, 150 mM NaCl, 3.4 mM EDTA, 0.001% NP-40, 30 C
Details: tags: His6 N-terminal (pET28a); label: 5' 32P
How it was run: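 These values rest on relative association constants, computed from read-count changes of each RNA species versus the control reaction and normalised to the cognate motif. Reads came from free RNA recovered by 8% native PAGE after purified RbFox RRM (wild type or mutant) at increasing concentrations was equilibrated for 10 min in 50 µL with 1 nM of a 5′-radiolabelled pool with 7 randomized nucleotides and DNA-annealed flanks.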

| Binder | binding signal |
| --- | --- |
| B1 | 0.134 KA relative to UGCAUGU |
| B2 | 0.0471 KA relative to UGCAUGU |
| B3 | 0.0886 KA relative to UGCAUGU |
| B4 | 0.118 KA relative to UGCAUGU |
| B5 | 0.132 KA relative to UGCAUGU |
| B6 | 1.45 KA relative to UGCAUGU |
| B7 | 0.0581 KA relative to UGCAUGU |
| B8 | 0.092 KA relative to UGCAUGU |
| B9 | 0.142 KA relative to UGCAUGU |
| B10 | 0.146 KA relative to UGCAUGU |
| B11 | 0.0852 KA relative to UGCAUGU |
| B12 | 0.103 KA relative to UGCAUGU |
| B13 | 0.108 KA relative to UGCAUGU |
| B14 | 0.0876 KA relative to UGCAUGU |
| B15 | 0.211 KA relative to UGCAUGU |
| B16 | 0.332 KA relative to UGCAUGU |

| Binder | binding signal |
| --- | --- |
| B17 | 0.597 KA relative to UGCAUGU |
| B18 | 0.438 KA relative to UGCAUGU |
| B19 | 0.45 KA relative to UGCAUGU |
| B20 | 0.198 KA relative to UGCAUGU |
| B21 | 0.353 KA relative to UGCAUGU |
| B22 | 0.153 KA relative to UGCAUGU |
| B23 | 0.189 KA relative to UGCAUGU |
| B24 | 0.418 KA relative to UGCAUGU |
| B25 | 0.11 KA relative to UGCAUGU |
| B26 | 0.0759 KA relative to UGCAUGU |
| B27 | 0.0554 KA relative to UGCAUGU |
| B28 | 0.0812 KA relative to UGCAUGU |
| B29 | 0.0668 KA relative to UGCAUGU |
| B30 | 0.097 KA relative to UGCAUGU |
| B31 | 0.0641 KA relative to UGCAUGU |
